Measured values from PubChem BioAssay AID1159580 (chemical genetic matrix, 2015).
Several values for one entry are separate records, joined by “and”; a condition that tells them apart may be missing. Equal entries are not always repeated. Out of some 5,500 compounds screened, about 2,000 (36%) were called active. Another 18% or so got no clear call; they are omitted. Cut-off read from the data, not from the text of the source: active = normalized growth mostly below about 0.91 (no sharp cut-off); inconclusive = no clear call, values can overlap the other calls; inactive = mostly above about 0.92. This is one part of the list.

Experiment: chemical genetic growth profiling, strain panel (AID 1159580);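 note: tested at 20 µM; growth read once vehicle control cultures reached saturation at 30 °C; 1 = growth at the plate median or of vehicle wells; lower values mean less growth of the strain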
Settings: S. cerevisiae deletion strains, growth OD

Measured: normalized growth

Nc1ccn(C2O[C@H](CO)[C@@H](O)[C@@H]2O)c(=O)n1 (stereo partly drawn)
inactive: locus YAL021C, strain ccr4, stronger effect = lower value 0.997 | locus YAL026C, strain drs2, stronger effect = lower value 0.974 | locus YAL030W, strain snc1, stronger effect = lower value 0.999 | locus YBL061C, strain skt5, stronger effect = lower value 1.01 | locus YBR009C, strain hhf1, stronger effect = lower value 0.972 | locus YBR021W, strain FUR4, stronger effect = lower value 1.02 | locus YBR023C, strain chs3, stronger effect = lower value 1.02 | locus YBR171W, strain sec66, stronger effect = lower value 0.994 | locus YBR229C, strain ROT2, stronger effect = lower value 1.01 | locus YBR231C, strain swc5, stronger effect = lower value 0.999 | locus YBR279W, strain paf1, stronger effect = lower value 0.998 | locus YCL011C, strain gbp2, stronger effect = lower value 1 | locus YCL016C, strain dcc1, stronger effect = lower value 1.05 | locus YCL029C, strain bik1, stronger effect = lower value 1 | locus YCL061C, strain MRC1, stronger effect = lower value 1.01 | locus YCL069W, strain vba3, stronger effect = lower value 0.979 | locus YCR088W, strain abp1, stronger effect = lower value 0.986 | locus YDL005C, strain med2, stronger effect = lower value 0.989 | locus YDL035C, strain GPR1, stronger effect = lower value 1.03 | locus YDL040C, strain nat1, stronger effect = lower value 0.984 | locus YDL074C, strain BRE1, stronger effect = lower value 1.01 | locus YDL101C, strain DUN1, stronger effect = lower value 1 | locus YDL185W, strain tfp1, stronger effect = lower value 0.991 | locus YDL192W, strain arf1, stronger effect = lower value 0.998 | locus YDR001C, strain nth1, stronger effect = lower value 0.989 | locus YDR069C, strain doa4, stronger effect = lower value 0.984 | locus YDR101C, strain arx1, stronger effect = lower value 1.02 | locus YDR137W, strain rgp1, stronger effect = lower value 1.01 | locus YDR159W, strain sac3, stronger effect = lower value 0.961 | locus YDR162C, strain NBP2, stronger effect = lower value 1.02 | locus YDR195W, strain ref2 0.997 | locus YDR297W, strain sur2, stronger effect = lower value 0.986 | locus YDR318W, strain mcm21, stronger effect = lower value 1 | locus YDR334W, strain swr1, stronger effect = lower value 0.987 | locus YDR335W, strain msn5, stronger effect = lower value 0.997 | locus YDR388W, stronger effect = lower value 0.994 | locus YDR392W, strain spt3, stronger effect = lower value 0.943 | locus YDR502C, strain sam2, stronger effect = lower value 1.02 | locus YEL003W, strain gim4, stronger effect = lower value 0.973 | locus YEL037C, strain rad23, stronger effect = lower value 0.973 | locus YEL061C, strain CIN8 (second series), stronger effect = lower value 0.976 | locus YEL061C, strain CIN8, stronger effect = lower value 1.01 | locus YER015W, strain faa2, stronger effect = lower value 1.01 | locus YER016W, strain bim1, stronger effect = lower value 1.01 | locus YER110C, stronger effect = lower value 1 | locus YER111C, strain swi4, stronger effect = lower value 0.987 | locus YER155C, strain BEM2 (second series), stronger effect = lower value 0.969 | locus YER155C, strain BEM2, stronger effect = lower value 1.01 | locus YER167W, strain BCK2, stronger effect = lower value 1.01 | locus YFR010W, strain ubp6, stronger effect = lower value 0.976 | locus YGL078C, strain dbp3, stronger effect = lower value 0.995 | locus YGL086W, strain mad1, stronger effect = lower value 1 | locus YGL167C, strain pmr1, stronger effect = lower value 1.01 | locus YGL173C, strain kem1, stronger effect = lower value 1 | locus YGL227W, strain vid30, stronger effect = lower value 0.995 | locus YGL240W, strain doc1, stronger effect = lower value 1 | locus YGL248W, strain PDE1, stronger effect = lower value 0.987 | locus YGL253W, strain hxk2, stronger effect = lower value 1 | locus YGR135W, strain pre9, stronger effect = lower value 0.983 | locus YGR252W, strain gcn5, stronger effect = lower value 1 | locus YHR013C, strain ard1, stronger effect = lower value 1.02 | locus YHR027C, strain rpn1, stronger effect = lower value 0.996 | locus YHR030C, strain SLT2, stronger effect = lower value 1.01 and 1.02 | locus YHR079C, strain IRE1 (second series), stronger effect = lower value 0.996 | locus YHR079C, strain IRE1, stronger effect = lower value 1.02 | locus YHR094C, strain hxt1, stronger effect = lower value 0.996 | locus YHR129C, strain ARP1, stronger effect = lower value 1.01 | locus YHR142W, strain chs7, stronger effect = lower value 1.01 | locus YHR200W, strain rpn10, stronger effect = lower value 1 | locus YIL066C, strain RNR3, stronger effect = lower value 1.01 | locus YIL073C, strain SPO22, stronger effect = lower value 1.01 | locus YIL125W, strain kgd1, stronger effect = lower value 0.997 | locus YIR030C, strain dcg1, stronger effect = lower value 1.01 | locus YJL092W, strain hpr5, stronger effect = lower value 0.985 | locus YJL095W, strain BCK1 (second series), stronger effect = lower value 1 | locus YJL095W, strain BCK1, stronger effect = lower value 0.977 and 1.01 | locus YJL115W, strain asf1, stronger effect = lower value 0.978 | locus YJL129C, strain trk1, stronger effect = lower value 1.01 | locus YJL134W, strain LCB3, stronger effect = lower value 1 | locus YJL154C, strain vps35, stronger effect = lower value 0.981 | locus YJL164C, strain tpk1, stronger effect = lower value 0.989 | locus YJL166W, strain qcr8, stronger effect = lower value 1.02 | locus YJL168C, strain set2, stronger effect = lower value 1 | locus YJL187C, strain SWE1 (second series), stronger effect = lower value 0.997 | locus YJL187C, strain SWE1, stronger effect = lower value 0.994 | locus YJR043C, strain POL32, stronger effect = lower value 1.03 | locus YJR066W, strain TOR1, stronger effect = lower value 0.99 | locus YJR075W, strain HOC1, stronger effect = lower value 1.01
